Screens (PubChem BioAssay)
FBW7 activator = activators of human E3 ligase FBW7 | Q969H0 | AlphaScreen FBW7–phospho-cyclin E peptide binding, activator screen | normalized activity (activation), % at 26.1 µM | hit rate 0.13% among 650,000; in the data active = normalized activity above about 1.9%;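 also: purified mutant Fbw7 with reduced substrate affinity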
GPR151 ag = human GPR151 activation; Q8TDV0; PathHunter beta-arrestin GPR151 cells, luminescence; activation, % at 11.2 µM; hit rate 1% among 650,000; AID 1508602; in the data active = activation above about 4.9%
TEAD-YAP inh = TEAD-YAP interaction inhibition. HEK-TIYL cells, TEAD-Gal4/YAP UAS-luciferase luminescence. inhibition, % at 9.12 µM. hit rate 1.4% among 640,000. AID 1259422; in the data active = inhibition above about 32%
MITF inh = human MITF inhibition, primary screen; AlphaScreen MITF homodimerization, bead proximity signal; O75030; hit rate 0.91% among 650,000; inhibition, % at 2.6 µM; in the data active = inhibition above about 50%
Target sequence (O75030 whole entry, looked up): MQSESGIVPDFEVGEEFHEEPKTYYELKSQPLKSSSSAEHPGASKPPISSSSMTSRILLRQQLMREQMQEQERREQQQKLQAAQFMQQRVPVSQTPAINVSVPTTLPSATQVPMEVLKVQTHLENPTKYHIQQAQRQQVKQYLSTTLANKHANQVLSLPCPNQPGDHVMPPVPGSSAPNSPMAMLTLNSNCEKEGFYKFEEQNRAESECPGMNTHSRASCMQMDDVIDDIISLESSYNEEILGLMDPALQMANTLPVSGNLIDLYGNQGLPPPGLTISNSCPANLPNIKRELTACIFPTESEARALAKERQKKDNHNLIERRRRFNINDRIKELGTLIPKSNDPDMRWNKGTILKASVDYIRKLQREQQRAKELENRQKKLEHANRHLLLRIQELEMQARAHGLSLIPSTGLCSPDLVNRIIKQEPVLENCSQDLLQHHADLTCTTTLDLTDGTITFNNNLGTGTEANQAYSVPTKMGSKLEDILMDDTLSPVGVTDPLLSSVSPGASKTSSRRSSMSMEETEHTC
MITF inh conf = confirmation of human MITF inhibitors; shares compounds with MITF inh; AlphaScreen MITF homodimerization, biotin/His-MITF beads; inhibition, % at 2.6 µM; hit rate 16% among 4,700;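 active = inhibition above a cutoff derived from the DMSO control wells, cut at about 28% in these data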;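 also: inhibitors lower the bead chemiluminescence by keeping MITF from dimerizing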
AS interf DR = optically interferes with AlphaScreen signal in dose response. IC50, µM. AlphaScreen optical interference counterscreen, cell-free. shares compounds with MITF inh. hit rate 6% among 480; call rule not given here
AS interf ctr = counter-screen: compounds optically interfering with AlphaScreen; shares compounds with MITF inh; LysRS AlphaScreen counterscreen, signal interference, triplicate; inhibition, % at 2.6 µM; hit rate 7.6% among 4,700; AID 1259376;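 active = inhibition above a cutoff derived from the DMSO control wells, cut at about 30% in these data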
Each line names hits and unclear results; the compound was inactive in the other large screens (follow-up assays come after a bar, where shown). Only some compounds are listed: those with a hit (about 3.4% of all), similar ones and a draw of the others.

Cc1nc(NCCCN2CCOCC2)c2c3c(sc2n1)CCCC3	MITF inh 74 | MITF inh conf inactive | AS interf ctr inactive
COc1ccc(NC(=O)CC(C)c2ccccc2)cc1 (stereo unspecified)	none
CC1CC(C)(C)Cc2c1sc(NC(=O)c1ccco1)c2C#N (stereo unspecified)	MITF inh 84.3 | MITF inh conf inactive | AS interf ctr inactive
O=C(COc1ccc(Cl)cc1)NNC(=O)c1ccc(=O)[nH]c1	MITF inh 68 | MITF inh conf inactive | AS interf ctr inactive
COc1ccc(C2/C(=C(\O)c3ccc(F)cc3)C(=O)C(=O)N2c2nnc(C)s2)cc1 (stereo unspecified)	none
CCCCCCCCCCCCCCCCCCCCCCCCC(=O)OC	none (no result: FBW7 activator, TEAD-YAP inh)
COc1cc(-c2nc(-c3cccc(Br)c3)no2)cc(OC)c1OC	none
CCCOc1ccc2oc(=O)c3c(c2c1)CCCN3C(=O)CN1CCN(C)CC1	none
COc1ccc(OC)c(CN2CCN(Cc3ccccc3C)CC2)c1	MITF inh 51 | MITF inh conf inactive | AS interf ctr inactive
COc1ccccc1CN1CCN(Cc2ccc(C(F)(F)F)cc2)CC1	MITF inh 60 | MITF inh conf inactive | AS interf ctr inactive
CCOC(=O)N1CCN(S(=O)(=O)c2ccc(C(=O)Nc3nc4ccc([N+](=O)[O-])cc4s3)cc2)CC1	none
O=C1N[C@@H](CSCc2ccccc2)C(=O)N2CCN(C(=O)NC3CCCCC3)C[C@H]12	MITF inh 64.9 | MITF inh conf 71.9 | AS interf DR inactive | AS interf ctr inactive
CC(C)(C)c1cc(C(=O)N2CCOCC2)cc(C(C)(C)C)c1	none
CCCCN1/C(=C/c2cccc[n+]2C)Sc2cc(NC(C)=O)ccc21	none
O=C(N/N=C/c1cccc(O)c1O)c1nn(Cc2ccccc2)c(=O)c2ccccc12	none
COc1ccc(CCN2COc3c(cc(Cl)c4cccnc34)C2)cc1OC	TEAD-YAP inh 39, MITF inh 68 | MITF inh conf 94 | AS interf ctr 100
CCCc1cc2c(=O)c(-c3ccc4c(c3)OCO4)c(CC)oc2cc1O	none
O=c1oc2cc(O)ccc2cc1-c1nc(-c2ccccc2)cs1	none
Cc1ccc(Cl)cc1NC(=O)N[C@H]1C[C@H]2C(=O)N[C@H](CC(C)C)C(=O)N2C1	none
CCC(C)NC(=O)CN(Cc1ccc(F)cc1)S(=O)(=O)c1ccc(Cl)cc1 (stereo unspecified)	MITF inh 69.7 | MITF inh conf inactive | AS interf ctr inactive
COc1cccc(CN2CCN(C(=O)c3cccnc3)CC2)c1OC	MITF inh 76.9 | MITF inh conf inactive | AS interf ctr inactive
CCOc1cccc2sc(NC(=O)CSc3ccccc3)nc12	none
COc1ccc(OC)c(CNc2cccc(C)c2)c1	MITF inh 64 | MITF inh conf inactive | AS interf ctr inactive
c1ccc(-c2ccccc2OCCOCCN2CCNCC2)cc1	MITF inh 76 | MITF inh conf inactive | AS interf ctr inactive
CC1CCN(CC(=O)Nc2ccccc2N2CCOCC2)CC1	MITF inh 68.7 | MITF inh conf inactive | AS interf ctr inactive
O=C(OCC(=O)c1ccc([N+](=O)[O-])cc1)C(=O)OCC(=O)c1ccc([N+](=O)[O-])cc1	MITF inh 60.7 | MITF inh conf inactive | AS interf ctr inactive
Cc1cccc(CC(=O)Nc2c3c(nn2-c2ccc(F)cc2)CS(=O)C3)c1 (stereo unspecified)	MITF inh 88.2 | MITF inh conf inactive | AS interf ctr inactive
COC(=O)c1ccc(CN2CCN(CC(=O)c3ccco3)CC2)cc1	MITF inh 70 | MITF inh conf inactive | AS interf ctr inactive
Cc1cc(NCCN2CCOCC2)nc(Nc2ccc(N3CCOCC3)cc2)n1	none
Cc1cc(Cl)ccc1OCCN1CCNCC1	MITF inh 73 | MITF inh conf inactive | AS interf ctr inactive
COc1cccc(NC(=S)N(CCCN2CCC(C)CC2)Cc2cccs2)c1	MITF inh 79.1 | MITF inh conf inactive | AS interf ctr inactive
COCCNCCCCOc1ccc(Cl)c(Cl)c1	MITF inh 57 | MITF inh conf inactive | AS interf ctr inactive
Cc1nc(NCc2ccco2)c2c(C)c(C)sc2n1	TEAD-YAP inh 43, MITF inh 59 | MITF inh conf inactive | AS interf ctr inactive
Cc1ccc(NC(=O)COC(=O)CSCc2c(C)[nH]c(=O)[nH]c2=O)cc1	none
Cc1ccc(NS(=O)(=O)c2cn(C)c(=O)n(C)c2=O)cc1C	none
COC(=O)C(=O)Nc1nnc(C2CCCCC2)s1	MITF inh 67.0 | MITF inh conf inactive | AS interf ctr inactive
Cc1ccc(S(=O)(=O)NC(=O)c2c(O)c3ccccc3oc2=O)cc1	none
Cc1ccc([N+](=O)[O-])c(OCCN2CCN(Cc3ccccc3)CC2)c1	MITF inh 63 | MITF inh conf inactive | AS interf ctr inactive
Cc1ccc(C(=O)Nc2nc3ccc4sc(C)nc4c3s2)cc1	none
NC(=O)N/N=C/c1cn(-c2ccccc2)nc1-c1cccs1	none
CCOc1ccc(CN(C)CCc2ccccn2)cc1	MITF inh 88 | MITF inh conf inactive | AS interf ctr inactive
CC(NS(=O)(=O)c1cc(Cl)ccc1Cl)C(=O)NC1CCCCC1 (stereo unspecified)	MITF inh 57.5 | MITF inh conf inactive | AS interf ctr inactive
CC(C)c1ccc(/C=C/C(=O)Nc2nn[nH]n2)cc1	MITF inh 52 | MITF inh conf inactive | AS interf ctr inactive
COC(=O)CSc1nnc(C)n1-c1ccc(C#N)cc1	none
COC(=O)C1=C(C)N(CC(C)C)C(=O)/C1=C\c1ccc(Cl)c(Cl)c1	none
O=C(C1CCN(Cc2nc3ccccc3[nH]2)CC1)N1CCc2ccccc2C1	MITF inh 62 | MITF inh conf inactive | AS interf ctr inactive
CC1(C)CC(=O)C2=C(C1)N(c1ccccc1)C(N)=C(C#N)C2c1ccc(Br)s1 (stereo unspecified)	none
C(=N\c1nc2ccccc2s1)/Nc1nc2ccccc2s1	MITF inh 52 | MITF inh conf inactive | AS interf ctr inactive
O=c1c2sc(=S)n(Cc3ccco3)c2nc(SCc2ccc(F)cc2Cl)n1-c1ccccc1	MITF inh 51.4 | MITF inh conf inactive | AS interf ctr inactive
CCc1cc(=O)oc2cc(OC)c(Cl)cc12	MITF inh 88.1 | MITF inh conf inactive | AS interf ctr inactive
Cn1c(SCc2ccccc2)nnc1C1CCCN(Cc2ccccn2)C1 (stereo unspecified)	MITF inh 61 | MITF inh conf 36 | AS interf ctr 93
CCOc1ccc(NC(=O)N2CCC(CN3CCCCCC3)CC2)cc1	none
CN(CCc1ccccn1)Cc1cccc(Cl)c1	MITF inh 51 | MITF inh conf inactive | AS interf ctr inactive
CC(C)c1ccc(C(C)C)c(SCCc2ccccn2)c1	MITF inh 53 | MITF inh conf inactive | AS interf ctr inactive
Cc1ccc(-c2csc(NC(=O)COc3ccccc3C(C)(C)C)n2)cc1	MITF inh 56 | MITF inh conf inactive | AS interf ctr inactive
O=C(NCc1cccc(F)c1)C1CCN(c2nnc(N3CCCC3=O)s2)CC1	none
